Assay results published in PubChem BioAssay (NCATS).
Records with an inconclusive call do not appear. Calls of active or inactive are those of the source. The call rests on the fitted dose curve; in most records, active means well fitted cell-killing curve with a large enough effect; inconclusive means small, poorly fitted or top-dose-only effect; inactive means flat fitted curve, though single readings scatter.

Assay: Cell Viability - LYMP2-012 (AID 982);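 further: cellular ATP by luciferase luminescence where a drop means cytotoxicity; cells exposed to compound for one day before reading; nearly all actives have a fitted effect of over 55% in size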;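 on activity change, negative = cytotoxicity: 0% = DMSO only and full loss = 92 µM tetraoctylammonium bromide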
Conditions: LYMP2-012 lymphoblastoid cell viability qHTS; series mostly up to 92.2 µM; activity change, negative = cytotoxicity: at the top concentration
Excerpt: NIH Chemical Genomics Center [NCGC]
NIH Molecular Libraries Screening Centers Network [MLSCN]
National Institutes of Environmental Health Sciences [NIEHS]
National Toxicology Program [NTP]
We have developed a 1536-well cell-based assay for quantitative high throughput screening (qHTS) against a number of cell lines to determine in vitro cytotoxicity of small molecules. This particular assay uses a human lymphoblastoid cell line (LYMP2-012) purchased from Coriell Institute for Medical Research.
NCGC Assay Protocol Summary:
The CellTiter-Glo luminescent cell viability assay (Promega) is a homogeneous method to measure the number of viable cells in culture. The end point readout of this assay is based on quantitation of intracellular ATP, an indicator of metabolic activity, using the luciferase reaction. Luciferase catalyzes the oxidation of beetle Luciferin to oxyluciferin and light in the presence of ATP. The luminescent signal is proportional to amount of ATP present.
Using the CellTiter-Glo luminescent cell viability assay, the amount of cellular ATP was measured in the lymphoblastoid cell line with complete culture medium following compound treatment for 24 hours. The assay was performed in opaque white Kalypsys 1536-well plates. In the screen, tetraoctylammonium bromide was used as positive control. Library compounds were measured for their ability to cause acute toxicity in the cell line, as reflected by a decrease in intracellular ATP levels, in a concentration-dependent manner. […] AC50 values were determined from concentration-response data modeled with the standard Hill equation.
qHTS protocol for CellTiter Glo lymphoblastoid cellular assay
[Step] [Parameter] [Value] [Description]
1. Reagent; 5 uL; 2500 lymphoblastoid cells/well
2. Time; 5 hr; 37 C incubation
4. Controls; 23 nL; Tetraoctylammonium bromide 6.4pM to 92 uM
5. Time; 24 hr; 37 C incubation
6. Reagent; 5 uL; CellTiter Glo reagent
7. Time; 30 min; Room Temperature
8. Detection; Luminescence; Viewlux plate reader
Keywords: cell viability, cytotoxicity, lymphoblastoid cell line, luminescence, NTPHTS, NTPHTS_NCGC, NIEHS, DSSTox, MLSMR, MLSCN, NIH Roadmap, qHTS, NCGC
Potency means the concentration at half of the fitted maximal effect.

SMILES	Potency	activity change, negative = cytotoxicity
CCCCOCCO	inactive	
O=[N+]([O-])c1cccc(Cl)c1Cl		-1.17% (inactive)
CC1=CC(C)(C)Nc2ccccc21	inactive	
COc1ccc(/C=C/c2cc(OC)cc(=O)o2)cc1		4.25% (inactive)
C1OCOCO1		-9.04% (inactive)
Cc1ccc(N)c([N+](=O)[O-])c1		-0.329% (inactive)
O=C(O)c1ccccc1		4.53% (inactive)
COCC(=O)O		8.17% (inactive)
C=CCc1ccc(OC)c(OC)c1		1.5% (inactive)
O=C1c2ccccc2C(=O)C1c1ccc2ccccc2n1		-9.02% (inactive)
Nc1ccc(S(=O)(=O)O)cc1		1.91% (inactive)
c1ccc2scnc2c1		4.85% (inactive)
CCCCCCCCCCCCCC(=O)O		-9.34% (inactive)
c1ccc2c(c1)c1cccc3ccc4cccc2c4c31		7.94% (inactive)
CCCCC(CC)CN (stereo not given)	inactive	
CCO		-2.5% (inactive)
CCCCCCCCCCCC(=O)O	inactive	
O=C(O)c1ccccc1C(c1ccc(O)cc1)c1ccc(O)cc1		3.32% (inactive)
C=CC(=C)CCC=C(C)C		-7.15% (inactive)
C=C(C)C1CC=C(C)C(O)C1 (stereo not given)		-3.61% (inactive)

SMILES	Potency	activity change, negative = cytotoxicity
O=NO	inactive	
CN(C)C=O	inactive	
C=CCOC(=O)c1ccccc1C(=O)OCC=C		-2.73% (inactive)
COC(=O)c1ccc(C=O)cc1		4.67% (inactive)
CC(C)=CCCC(C)CCO (stereo not given)		-2.3% (inactive)
COC(=O)CCCCC(=O)OC		5.91% (inactive)
C=CC(=O)OCCOCCOCCOCCOC(=O)C=C	12.6 µM (active)	
COc1cc(/C=C/c2ccccc2)oc(=O)c1		-10.9% (inactive)
O[C@@H]([C@H](O)[C@@H](O)CBr)[C@@H](O)CBr		-4.14% (inactive)
Cc1ccc([N+](=O)[O-])c(C)c1		4.68% (inactive)
Cc1cccc([N+](=O)[O-])c1C		11.6% (inactive)
CN(C)CCCCCCN(C)C		-8.51% (inactive)
COC(=O)c1ccc(C)cc1		2.75% (inactive)
Clc1cc(Cl)c(Cl)cc1Cl		-0.0051% (inactive)
C[C@H](CCC(=O)O)[C@H]1CC[C@H]2[C@@H]3CC[C@@H]4C[C@H](O)CC[C@]4(C)[C@H]3CC[C@]12C		-7.19% (inactive)
ClCCCl		25.1% (inactive)
NC1=NC(S)C2N=CN=C2N1 (stereo not given)	7.94 µM (active)	
COc1c2ccoc2cc2oc(=O)ccc12		-15.2% (inactive)
C/C=C\c1ccc(OC)cc1		-2.6% (inactive)
O=C(O)c1ccc(O)cc1O	inactive	
